# Experimental data taken from PubChem BioAssay.
# Columns and labels:
# [1] = tested on: Human papillomavirus type 1a protein E7 (residues 44-93); test: HPV1a E7 fragment binders on microarrays, primary screen, biochemical, small-molecule microarray, residues 44-93, 635 nm fluorescence (AID 1108); details: small-molecule microarray binding, fluorescence 635 nm; higher = more signal;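 also: E7 fragment applied at 1 µg/mL in TBST for 1 h at 4 C; score combines spot fluorescence with its signal to noise ratio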
# [2] = modulators of HCV replicon luciferase signal, primary screen, HCV replication inhibitor project, Huh7 cells, luciferase reporter (AID 1109); details: 48 h, higher = more signal;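 also: huh7 hepatoma cells harbouring a luciferase neomycin HCV replicon reporter; luciferase luminescence as measure of HCV replicon replication; test concentration not given here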
# [3] = target: Left-right determination factor 2 (Homo sapiens) (UniProt O00292); test: LEFTY2 binders on small-molecule microarrays, primary screen, biochemical, small-molecule microarray, 635 nm fluorescence scan (AID 1110); details: LEFTY2 binding, higher = more signal
# [4] = target: Calmodulin-1 (Homo sapiens) (UniProt P0DP23); test: CALM1 binders on microarrays, EGTA buffer, profiling panel, biochemical, small-molecule microarray, Cy5-labelled CALM1 (AID 1111); details: Cy5-CALM1 binding fluorescence, higher = more signal;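 also: labelled calmodulin applied in Tris saline Tween buffer holding calcium plus EGTA and DTT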
# [5] = target: Calmodulin-1 (Homo sapiens) (UniProt P0DP23); test: calcium-bound CALM1 binders on microarrays, profiling panel, artefact control for SMM control-protein annotation, biochemical, small-molecule microarray, Cy5-labelled CALM1, plus calcium (AID 1112); details: Cy5-CALM1 binding fluorescence, higher = more signal;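 also: score merges spot fluorescence with signal to noise from triplicate slides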
# [6] = small-molecule microarray binders of probe aWnt5a, primary screen, biochemical, biotinylated probe, 635/667 nm fluorescence (AID 1113); details: higher = more signal;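 also: score merges 667 nm fluorescence intensity with signal-to-noise per printed feature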
# [7] = small-molecule microarray binders of probe aShh, primary screen, biochemical, biotinylated probe, 635/667 nm fluorescence (AID 1114); details: higher = more signal;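 also: probe is biotin-labelled aShh protein from a stem cell growth factor screen; measures binding of labelled protein to compounds printed on the slide; score merges feature fluorescence at 667 nm with signal-to-noise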
# [8] = small-molecule microarray binders of probe aNog, primary screen, biochemical, biotinylated probe, 635/667 nm fluorescence (AID 1115); details: higher = more signal;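 also: probe is biotinylated aNog protein used at 0.15 µg/mL for 1 h at 4 C; z-score combines 667 nm fluorescence of each spot with its signal to noise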
# [9] = target: Torsin-1A-interacting protein 1 (Homo sapiens) (UniProt Q5JTV8); test: LAP1 binders from COS7 cell lysate, primary screen, small-molecule microarray, 635/667 nm fluorescence (AID 1116); details: COS7-hLAP1 lysate binding, 635 nm fluorescence, higher = more signal
# [10] = target: Alpha-bungarotoxin (Bungarus multicinctus) (UniProt P60615); test: alpha-bungarotoxin binders on microarray, profiling panel, artefact control for SMM control protein annotation, biochemical, small-molecule microarray, Alexa647 label, 635/667 nm fluorescence (AID 1117); details: alpha-BTX-A647 binding fluorescence, higher = more signal
# Alpha-bungarotoxin (Bungarus multicinctus), sequence (P60615 whole entry, looked up): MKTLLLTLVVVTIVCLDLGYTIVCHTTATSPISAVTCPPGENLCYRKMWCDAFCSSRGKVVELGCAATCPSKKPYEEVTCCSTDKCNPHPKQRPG
# Torsin-1A-interacting protein 1 (Homo sapiens), sequence (Q5JTV8 whole entry, looked up): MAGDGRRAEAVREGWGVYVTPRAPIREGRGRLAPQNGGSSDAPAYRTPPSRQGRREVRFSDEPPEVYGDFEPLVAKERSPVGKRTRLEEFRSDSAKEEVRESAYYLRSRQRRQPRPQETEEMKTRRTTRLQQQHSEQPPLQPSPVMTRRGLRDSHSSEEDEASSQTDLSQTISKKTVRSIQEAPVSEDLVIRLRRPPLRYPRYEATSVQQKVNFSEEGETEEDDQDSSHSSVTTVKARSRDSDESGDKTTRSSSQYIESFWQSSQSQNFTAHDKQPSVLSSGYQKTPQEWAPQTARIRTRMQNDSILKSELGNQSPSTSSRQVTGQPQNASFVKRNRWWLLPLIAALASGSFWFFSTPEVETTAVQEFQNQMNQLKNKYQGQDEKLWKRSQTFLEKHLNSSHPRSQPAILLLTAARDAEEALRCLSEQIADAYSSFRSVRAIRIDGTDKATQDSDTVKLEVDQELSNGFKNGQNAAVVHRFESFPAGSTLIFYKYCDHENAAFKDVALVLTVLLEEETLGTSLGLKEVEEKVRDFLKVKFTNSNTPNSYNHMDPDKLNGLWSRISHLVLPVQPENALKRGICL
# Left-right determination factor 2 (Homo sapiens), sequence (O00292 whole entry, looked up): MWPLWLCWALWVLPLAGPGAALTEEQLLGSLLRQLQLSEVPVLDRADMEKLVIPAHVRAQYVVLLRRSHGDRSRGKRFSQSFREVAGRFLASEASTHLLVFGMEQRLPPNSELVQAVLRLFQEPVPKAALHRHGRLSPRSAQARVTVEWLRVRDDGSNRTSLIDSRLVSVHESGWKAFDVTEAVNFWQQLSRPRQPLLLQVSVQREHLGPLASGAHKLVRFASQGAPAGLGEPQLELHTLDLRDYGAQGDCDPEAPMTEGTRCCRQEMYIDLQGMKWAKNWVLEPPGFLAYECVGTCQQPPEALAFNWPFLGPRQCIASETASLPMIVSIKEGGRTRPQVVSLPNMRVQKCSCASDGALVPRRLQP
SMILES,composite z-score [1],z-score [2],composite z-score [3],composite z-score [4],composite z-score [5],composite z-score [6],composite z-score [7],composite z-score [8],composite z-score [9],composite z-score [10]
COc1ccc([Si](C)(C)[C@@H]2[C@@H](CCO)O[C@]3(C(=O)N(Cc4ccccc4)c4ccc(N(C=O)c5ccccc5)cc43)[C@H]2C)cc1,-0.736,-4.14,0.391,0.194,0.841,-0.117,0.0684,-0.0036,0.301,-0.525
C[C@]1(C(=O)NCC(F)(F)F)c2ccccc2C(=O)N(Cc2cc(F)cc(C(F)(F)F)c2)[C@H]1c1ccc(CO)cc1,1.05,-0.906,-0.977,1.6,0.302,-0.224,0.0024,0.452,0.729,0.0035
CC1(C)C(=O)C(c2ccccc2)=C2CN3C(=O)N(CCc4ccccc4)C(=O)C3(Cc3ccccc3)C=C21 (stereo not given),1.03,-1.58,-0.0283,1.03,0.9,0.0633,0.375,0.578,-0.0882,1.68
O=C(NCC(O)CO)[C@]1(CCS(=O)(=O)c2ccccc2)N=C(c2ccc(OCCCO)cc2)O[C@@H]1c1ccccc1 (stereo not given in full),0.556,-0.326,-0.805,1.99,1.48,-0.0846,0.0756,1.12,2.69,2.41
CC(C)(C)OC(=O)CC[C@@]1(C(=O)N2CCOCC2)N=C(c2ccc(OCCCO)cc2)O[C@@H]1c1ccccc1N=[N+]=[N-],1.48,0.623,0.395,1.56,0.642,0.115,0.558,0.45,1.6,2.41
O=S(=O)(NCCCO)c1ccc(Br)cc1,0.54,-0.164,0.548,0.873,0.698,0.0251,-0.138,-0.122,0.365,0.284
O=C1OCCC/C=C\[C@H]2OC34C=CCN(CCN5CCOCC5)C(=O)[C@H]3N(CCO)C(=O)[C@@H]4C12 (stereo not given in full),-0.359,0.0112,-0.416,-0.0877,0.124,-0.176,-0.2,0,-0.0137,-0.938
C#C[C@H]1Oc2ccccc2S(=O)(=O)N2CCC[C@@H]12,-0.137,-0.871,0.533,-0.982,-0.495,-0.169,0.0815,-0.1,0.0849,-0.288
Cc1ccc(C(C)CC(O)C2C=CC3C(=O)NC(=O)C3N2Nc2ccccn2)o1 (stereo not given),0.0598,-0.146,0.479,-0.409,-0.743,-0.1,-0.0626,-0.0863,0.773,-0.0054
CCCNC(=O)[C@@]1(c2ccc([N+](=O)[O-])cc2)CC(=O)N(CC23CC4CC(CC(C4)C2)C3)[C@@H]1c1ccc(CO)cc1I,0.0836,-3.32,0.152,0.838,0.94,-0.0303,0.166,0.431,-0.421,0.695
O=C1C2C=CC(C(O)CCc3ccccc3)N(Nc3ccccc3)C2C(=O)N1c1ccccc1 (stereo not given),0.0852,0.123,-0.231,2.65,1.4,0.0797,0.382,1.11,2.2,3.09
O=C1C2C=CC(C(O)c3ccc(-c4ccccc4)s3)N(Nc3ccccc3F)C2C(=O)N1c1ccccc1 (stereo not given),1.37,1.78,-0.0452,1.95,1.24,-0.0758,0.274,-0.54,0.599,1.21
C=CCOC(=O)[C@H]1[C@@H]2C(=O)O[C@@H](c3ccccc3)[C@@H](c3ccccc3)N2[C@@H](c2ccc(OCCOC(=O)[C@@H]3C[C@@H]4C(=O)NCC(=O)N4[C@@H]3c3ccc(O)cc3)cc2)[C@]12C(=O)Nc1ccc(I)cc12,1.37,-1.59,1.04,1.56,0.341,-0.0519,0.131,-0.412,1.14,1.52
[N-]=[N+]=Nc1ccccc1C[C@]1(C(=O)N2CCCCC2)N=C(c2ccc(OCCCO)cc2)O[C@H]1c1ccccc1N=[N+]=[N-],0.903,-2.5,-0.0089,1.46,0.605,0.2,0.294,1.87,1.21,0.703
COCCOC(=O)N1C(=O)[C@@]2(c3cc(C#CCCO)ccc31)[C@H](c1ccc(O)cc1)N1[C@H](c3ccccc3)[C@H](c3ccccc3)OC(=O)[C@H]1[C@@H]2C(=O)N1CCCCCCC1,0.727,-0.407,0.811,1.51,0.425,0.17,0.374,-0.295,2.53,1.92
CC(c1ccccc1)C(O)C1C=CC2C(=O)N(Cc3ccccc3)C(=O)C2N1n1cnnc1 (stereo not given),1.12,-0.562,0.202,-0.133,0.13,0.0657,0.297,0.49,0.0111,0.512
CN1C(=O)C2C=CC(C(O)C(c3ccccc3)c3ccccc3)N(Nc3ccccc3)C2C1=O (stereo not given),1.42,-1.13,-0.0076,1.29,0.567,0.137,0.216,0.713,0.597,1.34
[N-]=[N+]=NCc1ccccc1C[C@]1(C(N)=O)N=C(c2ccc(OCCCO)cc2)O[C@H]1c1ccccc1N=[N+]=[N-],1.4,-0.507,0.308,1.18,0.596,0.193,0.232,1.08,1.71,1.24
COCCOC(=O)N1C(=O)[C@@]2(c3cc(C#Cc4ccc(OC)cc4)ccc31)[C@H](C(N)=O)[C@H]1C(=O)O[C@H](c3ccccc3)[C@H](c3ccccc3)N1[C@@H]2c1ccc(O)cc1,-0.426,-1.01,-1.58,-0.844,0.247,0.0243,-0.487,0.909,0.127,-1.05
CCCCN1CC=CC23O[C@@H]4C=CCCOC(=O)C4[C@H]2C(=O)N(CCCO)[C@@H]3C1=O (stereo not given in full),-0.73,-1.1,-0.513,-0.479,-0.503,-0.196,-0.2,-0.0784,-0.643,-1.13
CCCC[C@H]1C[C@@H]1[C@@H]1N(P(=O)(c2ccccc2)c2ccccc2)[C@](CO)(c2ccccc2)CC12CC2,0.992,-2.4,-1.58,1.85,1.08,0.188,0.562,1.75,0.0187,-0.0785
[N-]=[N+]=NCc1ccccc1[C@H]1OC(c2ccc(OCCCO)cc2)=N[C@@]1(Cc1ccccc1)C(=O)NCC(O)CO (stereo not given in full),1.13,-1.38,-0.524,1.52,0.564,0.507,0.128,1.9,1.51,0.131
C[N+](C)(C)CCCC[C@@H]1NC(=O)[C@H]2C[C@@H](C(=O)O)[C@@H](c3cccc(OCCO)c3)N2C1=O,1.47,-0.774,0.968,2.16,0.618,1.18,2.34,2.84,3.37,3.77
Cc1ccc(S[C@]2(C(=O)NCC(C)C)CC(=O)N(Cc3ccccc3)[C@@H]2c2ccc(CO)cc2)cc1,0.725,-1.99,-1.83,-0.624,-0.249,-0.141,-0.0904,0.596,0.769,0.147
Cc1ccc(S(=O)(=O)N2CC(C(=O)O)=CCC2c2ccccc2)cc1 (stereo not given),0.467,-0.212,-1.58,0.0207,0.52,0.173,0.0639,-0.468,0.505,0.277
CCN(CC)c1ccc(N2CC=CC34O[C@@H]5/C=C\CCC(C)OC(=O)C5[C@H]3C(=O)N(CCCCCCO)[C@@H]4C2=O)cc1 (stereo not given in full),-0.27,-0.693,-0.694,-0.423,-0.304,-0.13,-0.223,-0.16,0.891,-1.04
